{"source": "PubChem BioAssay AID836", "about": "(Columbia University Molecular Screening Center, 2007)", "note": "In all, about 91,000 compounds went through this assay and about 160 (0.18%) were called active. For the sample, actives were picked, then their nearest neighbours and some compounds at random. A number with no mark means an inactive call.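 Rule for the calls: active = inhibition above the batch mean plus 3 SD and confirmed as a hit by visual image inspection (cut at about 30% in these data, passing the limit was not always enough); inconclusive = above the inhibition threshold but rejected on visual inspection; inactive = the rest.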", "data": [{"experiment": "disruptors of actin filament network in HUVEC – imaging, phalloidin staining, high-content imaging, primary screen (AID 836)", "conditions": "HUVEC TNFa F-actin phalloidin imaging, at 2 µM, hits give high values", "values": [{"smiles": "CC1=NN(C(=O)Cc2ccc(C)cc2)C(O)(c2cccnc2)C1", "note": "(centres undefined)", "inhibition": "5.3%"}, {"smiles": "Cc1ccc(N2CCN(/N=C/c3cccs3)CC2)cc1", "inhibition": "-35.9%"}, {"smiles": "CC1CC(C)CN(S(=O)(=O)c2cccc(C(=O)N3C(=O)c4cccc(N)c4C3=O)c2)C1", "note": "(centres undefined)", "inhibition": "-15.2%"}, {"smiles": "Cc1ccc(SCC(=O)NC(=O)NCc2ccco2)c(C)c1", "inhibition": "1.6%"}, {"smiles": "COc1ccc(/C=N/Nc2nc3ccccc3c(=O)[nH]2)cc1", "inhibition": "0.1%"}, {"smiles": "O=C(/C=C/c1cc2c(cc1Br)OCO2)NCc1ccc(Cl)cc1", "inhibition": "7.8%"}, {"smiles": "Oc1ccccc1/C=N/n1c(-c2cccs2)n[nH]c1=S", "inhibition": "-11.3%"}, {"smiles": "O=C(Nc1ccccc1)O/N=C1\\CCCCC1c1ccc([N+](=O)[O-])cc1[N+](=O)[O-]", "note": "(centres undefined)", "inhibition": "-8.4%"}, {"smiles": "C=CCNC(=S)NNc1ncnc2sc3c(c12)CC(C)(C)OC3", "inhibition": "-11.6%"}, {"smiles": "CCNC(=S)Nc1cccc(Cl)c1C", "inhibition": "11.2%"}, {"smiles": "Fc1ccccc1COc1ccccc1CNCc1ccncc1", "inhibition": "-4.1%"}, {"smiles": "Cc1cccc(CSc2nnc(NC(=O)CSc3nnc(C)s3)s2)c1", "inhibition": "-21.1%"}, {"smiles": "O=C(Nc1ccc(Cl)cc1)OCc1cc(-c2ccccc2)on1", "inhibition": "-6.9%"}, {"smiles": "c1ccc2c(C[n+]3csc4ccccc43)cccc2c1", "inhibition": "1.4%"}, {"smiles": "CCCSc1nsc(N)n1", "inhibition": "8.5%"}, {"smiles": "Cc1cc(N=CC2=C(O)CCCC2=O)no1", "inhibition": "3.6%"}, {"smiles": "O=C(CCc1ccc(S(=O)(=O)N2CCOCC2)cc1)Nc1ccc2ccccc2c1", "inhibition": "-5%"}, {"smiles": "CC(Oc1ccc(F)cc1F)C(=O)/C=C/N(C)C", "note": "(centres undefined)", "inhibition": "-4.4%"}, {"smiles": "CCc1cccc2c(C=C(C#N)C#N)cn(CC(=O)N3CCCCC3)c12", "inhibition": "9.3%"}, {"smiles": "CCCNC(=S)NC1CC2CCCC(C1)N2CC(C)C", "note": "(centres undefined)", "inhibition": "14.2%"}, {"smiles": "O=C(Nc1cccc2ncccc12)C(Cl)(Cl)Cl", "inhibition": "17.1%"}, {"smiles": "COc1ccccc1C(=O)NN1C(=O)C2C3C=CC(O3)C2C1=O", "note": "(centres undefined)", "inhibition": "-1%"}, {"smiles": "O=C(CCCN1C(=O)c2cccc3cccc(c23)C1=O)N1CCN(Cc2ccc3c(c2)OCO3)CC1", "inhibition": "21%"}, {"smiles": "Cc1cccc(NC(=S)N2CCC(c3nc4ccccc4s3)CC2)c1", "inhibition": "-9.4%"}, {"smiles": "O=C(Cc1ccc(S(=O)(=O)N2CCOCC2)s1)NCCC(c1ccccc1)c1ccccc1", "inhibition": "4.8%"}, {"smiles": "CC(C)(C)NS(=O)(=O)c1ccc(NC(=O)NC2CCCCC2)cc1", "inhibition": "2.8%"}, {"smiles": "COc1nc(-c2ccc(Cl)cc2)ccc1-c1noc(-c2cccs2)n1", "inhibition": "19.6%"}, {"smiles": "Cc1ccc(S(=O)(=O)N(CC(=O)NCCSC2CCCCC2)c2ccccc2F)cc1", "inhibition": "1.5%"}, {"smiles": "Cc1ccc(-c2csc(N(Cc3ccco3)C(=O)c3cccs3)n2)cc1", "inhibition": "5.4%"}, {"smiles": "CCC(=O)NC(NCC1CCCO1)C(Cl)(Cl)Cl", "note": "(centres undefined)", "inhibition": "-23.7%"}, {"smiles": "O=c1c2ccccc2nc2n1C(CSc1ccc(Cl)cc1)CN2", "note": "(centres undefined)", "inhibition": "-15.2%"}, {"smiles": "CCOc1ccc(-c2c(C)n([O-])c3c([n+]2=O)CCCC3)cc1", "inhibition": "-18.2%"}, {"smiles": "Cc1ccc(NC(=S)Nc2ncccc2C)c(C)c1", "inhibition": "-17.2%"}, {"smiles": "Cc1cccc(C)c1NC(=O)c1ccc(CN2CCc3ccccc3C2)cc1", "inhibition": "-19.9%"}, {"smiles": "O=C(Nc1ncc2c(n1)CC(c1ccco1)CC2=O)c1ccc(Cl)cc1", "note": "(centres undefined)", "inhibition": "100% (active)"}, {"smiles": "O=C(/C=C/c1ccccc1)N/C(=C/c1ccccc1)C(=O)Nc1ccccc1O", "inhibition": "-50.9%"}, {"smiles": "COC(=O)c1ccc(C(=O)OC)c(NC(=S)N2CCCCC2)c1", "inhibition": "-4.3%"}, {"smiles": "CC(=O)c1nn(-c2cccc(Br)c2)cc1C(=O)c1cccc2ccccc12", "inhibition": "18.2%"}, {"smiles": "CCOC(=O)CSc1nc2sc3c(c2c(=O)[nH]1)CC(C)(C)OC3", "inhibition": "4.9%"}, {"smiles": "CC(C)(C)Cc1nnc(NC(=O)c2cc(-c3ccccc3)nc3ccccc23)s1", "inhibition": "15.7%"}, {"smiles": "Cc1c(Nc2cc(N3CCCC(C)C3)c3nonc3c2[N+](=O)[O-])c(=O)n(-c2ccccc2)n1C", "note": "(centres undefined)", "inhibition": "3.1%"}, {"smiles": "CC(C(=O)Nc1ccc(F)c(F)c1F)N1CCCCCC1", "note": "(centres undefined)", "inhibition": "9.4%"}, {"smiles": "COc1ccc(-c2csc3nc(-c4ccccc4F)oc(=O)c23)cc1OC", "inhibition": "-3.2%"}, {"smiles": "FC(F)(F)c1cccc(-c2cc3ccccc3nc2N2CCCC2)c1", "inhibition": "-10%"}, {"smiles": "NC(=O)COc1ccc(/C=N/NC(=O)C2CCCN2S(=O)(=O)c2ccc(Cl)cc2)cc1", "note": "(centres undefined)", "inhibition": "-7.7%"}, {"smiles": "CCn1cc(C(=O)N/N=C(/C)c2ccc(F)cc2)c(=O)c2cc(F)c(N3CCCC3)cc21", "inhibition": "15.8%"}, {"smiles": "CN1OC(COC(=O)c2ccc(Cl)cc2)CC1c1ccccc1", "note": "(centres undefined)", "inhibition": "6.5%"}, {"smiles": "Cc1ccc(C(=O)N/C(=C/C=C/c2ccccc2)C(=O)NCc2ccco2)cc1", "inhibition": "19.4%"}, {"smiles": "Cc1ccc(NC(=S)NC2CCCC2)cc1", "inhibition": "0.9%"}, {"smiles": "O=C(O)COc1ccc(-c2nccc(-c3cccs3)n2)cc1", "inhibition": "29.5%"}, {"smiles": "Cc1nn(Cc2ccccc2Cl)c(C)c1NC(=O)Cn1nc([N+](=O)[O-])c(Cl)c1C", "inhibition": "-13.3%"}, {"smiles": "COc1cc(C2C(C(=O)OCCC#N)=C(C)NC3=C2S(=O)(=O)c2ccccc23)cc(OC)c1OC", "note": "(centres undefined)", "inhibition": "-21.9%"}, {"smiles": "O=C(CSCc1ccc([N+](=O)[O-])cc1)NCCSCc1ccccc1", "inhibition": "-4.8%"}, {"smiles": "COC(=O)C(C)Oc1ccc2c(-c3cccc([N+](=O)[O-])c3)cc(=O)oc2c1", "note": "(centres undefined)", "inhibition": "19.5%"}, {"smiles": "Cc1ccc(-c2nc(C)sc2CC(=O)O)cc1", "inhibition": "7.2%"}, {"smiles": "COc1ccccc1NC(=O)c1ccc2nc(N3C(=O)CCC3=O)sc2c1", "inhibition": "19.2%"}, {"smiles": "COc1ccc(CN(C(=O)CSc2nnc(-c3ccc(OC)c(OC)c3)o2)c2ccc(F)cc2)cc1", "inhibition": "15.5%"}, {"smiles": "C/C(=N/NC(=O)c1ccc(NC(=O)c2ccc(F)cc2)cc1)c1ccccc1", "inhibition": "-18.2%"}, {"smiles": "Nc1c(-c2ccc(F)cc2)cnc2ncnn12", "inhibition": "21.9%"}]}]}
